# In PubChem BioAssay:
# Active and inactive are the calls of the source.
# Legend:
# Albumin (Bos taurus) = Albumin (Bos taurus) (UniProt P02769); test: compounds binding labelled BSA control protein – biochemical, small-molecule microarray, Alexa647 label, 635/667 nm fluorescence, artefact control for SMM control protein annotation, profiling panel (AID 1118); conditions: BSA-A647 binding, fluorescence 635 nm, higher = more signal;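 also: score merges 667 nm emission intensity and signal-to-noise per printed compound spot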
# [1] = probe aXIP binding to arrayed compounds – biochemical, NeuroSMM set, 635/667 nm fluorescence, primary screen (AID 1119); conditions: small-molecule microarray, higher = more signal, called active from +8 up or from −8 down;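 also: probe is the protein aXip251-270 applied at 1 µg/mL to compound-printed slides; binding of probe to printed compounds measured as 667 nm fluorescence plus signal to noise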
# [2] = probe aNOTCH3 binding on compound microarray – biochemical, small-molecule microarray, 635/667 nm fluorescence, primary screen (AID 1120); conditions: higher = more signal;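 also: probe is a biotin-tagged antibody raised against NOTCH3 rather than NOTCH3 protein; score merges spot fluorescence near 667 nm with spot signal to noise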
# [3] = probe aNOTCH2 binding on compound microarray – biochemical, small-molecule microarray, 635/667 nm fluorescence, primary screen (AID 1121); conditions: higher = more signal;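 also: score merges feature fluorescence read at 667 nm with its signal to noise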
# [4] = target: Carbonic anhydrase 2 (Homo sapiens) (UniProt P00918); test: compounds binding carbonic anhydrase 2 – biochemical, small-molecule microarray, Alexa647-labelled CAII, profiling panel (AID 1122); conditions: CAII-A647 binding fluorescence, higher = more signal
# [5] = COS7 lysate on small-molecule microarray, probe aHis, 635 nm (AID 1123); conditions: COS7 cell lysate, fluorescence, higher = more signal;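 also: z-score combines 667nm fluorescence intensity with signal-to-noise per printed compound spot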
# [6] = probe aLAP1 signal on lysate-treated microarray – cell lysate, small-molecule microarray, COS7 lysate, primary screen (AID 1124); conditions: probe aLAP1, fluorescence, higher = more signal;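 also: lysate comes from COS7 cells expressing LAP1 and is applied at 0.3 µg/mL; score merges spot fluorescence near 667 nm with signal-to-noise over triplicate slides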
# Sam68 (KHDRBS1) = test: compounds binding KHDRBS1 protein – biochemical, small-molecule microarray, 635 nm fluorescence, primary screen (AID 1125); conditions: higher = more signal;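 also: score merges 667 nm channel intensity with signal to noise over triplicate slides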
# [7] = tested on: Chordin-like protein 2 (CHRDL2); test: compounds binding chordin-like 2 – biochemical, small-molecule microarray, 635 nm fluorescence, primary screen (AID 1126); conditions: fluorescence 635 nm, higher = more signal;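 also: printed compound slides probed with Chrdl2 protein at 4 µg/mL for 1 h at 4 C; score merges 667 nm emission intensity with signal to noise over three replicate slides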
# [8] = target: Concanavalin-A (Canavalia ensiformis) (UniProt P02866); test: compounds binding concanavalin A lectin – biochemical, small-molecule microarray, Alexa647 label, 635 nm, artefact control for SMM control protein annotation, primary screen (AID 1127); conditions: ConA-A647 binding fluorescence, higher = more signal;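 also: z combines 667 nm emission intensity with signal-to-noise across three replicate slides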
# Concanavalin-A (Canavalia ensiformis), sequence (P02866 whole entry, looked up): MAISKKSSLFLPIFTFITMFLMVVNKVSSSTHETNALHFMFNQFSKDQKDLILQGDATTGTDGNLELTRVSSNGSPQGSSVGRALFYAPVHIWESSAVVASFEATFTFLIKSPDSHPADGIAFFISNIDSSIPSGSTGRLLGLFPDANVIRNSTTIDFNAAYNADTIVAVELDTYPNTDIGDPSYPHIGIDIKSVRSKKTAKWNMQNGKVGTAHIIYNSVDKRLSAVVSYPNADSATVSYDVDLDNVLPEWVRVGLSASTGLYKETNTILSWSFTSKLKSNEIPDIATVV
# Albumin (Bos taurus), sequence (P02769 whole entry, looked up): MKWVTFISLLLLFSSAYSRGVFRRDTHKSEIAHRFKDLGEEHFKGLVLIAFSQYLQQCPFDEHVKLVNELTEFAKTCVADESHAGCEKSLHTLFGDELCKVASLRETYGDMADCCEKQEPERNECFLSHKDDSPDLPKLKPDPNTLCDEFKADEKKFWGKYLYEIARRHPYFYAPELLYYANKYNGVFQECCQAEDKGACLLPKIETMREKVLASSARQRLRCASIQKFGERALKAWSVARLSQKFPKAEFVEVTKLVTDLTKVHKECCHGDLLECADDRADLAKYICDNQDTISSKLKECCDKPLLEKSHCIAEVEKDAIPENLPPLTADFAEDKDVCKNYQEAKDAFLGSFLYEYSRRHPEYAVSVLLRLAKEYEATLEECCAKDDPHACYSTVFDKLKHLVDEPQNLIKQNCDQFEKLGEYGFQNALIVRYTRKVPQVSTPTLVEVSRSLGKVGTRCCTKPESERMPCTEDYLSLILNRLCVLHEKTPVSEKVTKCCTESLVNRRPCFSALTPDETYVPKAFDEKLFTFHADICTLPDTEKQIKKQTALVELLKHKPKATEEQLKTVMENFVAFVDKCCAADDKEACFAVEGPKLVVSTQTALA
SMILES,composite z-score (Albumin (Bos taurus)),composite Z-score [1],composite z-score [2],composite z-score [3],composite z-score [4],composite z-score [5],composite z-score [6],composite z-score (Sam68 (KHDRBS1)),composite z-score [7],composite z-score [8]
CCOc1ccc(N2C(=O)/C(=C/C=C/c3ccccc3OC)S(=O)(=O)C2c2cccc([N+](=O)[O-])c2)cc1 (stereo not given),0.382,-0.327 (inactive),0.0762,-0.0793,-0.138,0.13,0.32,-0.319,0.198,0.133
CC(C)[C@@H](OCc1ccccc1)[C@H](C)C=NOC[C@@H](C)[C@H](OCc1ccccc1)C(C)C,-0.248,-0.161 (inactive),-0.0111,-0.126,-0.265,-0.393,-0.0427,-0.24,0.457,0.31
COC(=O)[C@H](C)NC(=O)[C@@H](C)CO,0.802,0.292 (inactive),-0.105,-0.103,0.516,1.15,0.531,1.03,0.0899,0.907
CCN1C(=O)[C@H]2[C@H]3[C@H](O)C=CC(=O)[C@@H]3CC[C@H]2C1=O,-0.338,-0.56 (inactive),0.0519,-0.117,-0.132,-0.177,0.402,0.234,0.587,0.373
CC(=O)C[C@H](O)[C@@H](NC(=O)OC(C)(C)C)C(C)C,-0.587,-0.24 (inactive),-0.0903,-0.14,-0.424,-0.336,-0.286,-1.8,-0.405,-0.385
C[C@@H](c1ccccc1)N1C(=O)[C@H]2[C@H]3[C@H](O)[C@H](O)CC(=NNC(=O)OCc4ccccc4)[C@H]3CC[C@H]2C1=O,0.3,0.281 (inactive),-0.046,-0.0978,-0.112,0.947,0.221,-0.495,0.13,0.0811
COc1ccc(O[C@H]2C=C[C@@H](c3ccccc3)O[C@@H]2COC(=O)N2CCCCC2)cc1,-0.725,0.0229 (inactive),-0.131,-0.111,-0.29,-0.482,0.0033,-0.907,0.387,-0.578
